ChEMBL document CHEMBL1961873, “Compounds: GSK PKIS; Assays: Nanosyn kinase panel” (2012)

Experiments:
[1] = tested on: Epidermal growth factor receptor (Homo sapiens), P00533 [T790M]; conditions: at 1 µM
[2] = tested on: Epidermal growth factor receptor (Homo sapiens), P00533 [L858R,T790M]; conditions: at 0.1 µM
[3] = tested on: Epidermal growth factor receptor (Homo sapiens), P00533 [L858R,T790M]; conditions: at 1 µM
[4] = biological target: Ephrin type-A receptor 2 (Homo sapiens) (UniProt P29317); conditions: at 0.1 µM
[5] = biological target: Ephrin type-A receptor 2 (Homo sapiens) (UniProt P29317); conditions: at 1 µM
[6] = biological target: T1, Ephrin type-A receptor 3 (Homo sapiens) (UniProt P29320); conditions: at 0.1 µM
T1 sequence (whole entry): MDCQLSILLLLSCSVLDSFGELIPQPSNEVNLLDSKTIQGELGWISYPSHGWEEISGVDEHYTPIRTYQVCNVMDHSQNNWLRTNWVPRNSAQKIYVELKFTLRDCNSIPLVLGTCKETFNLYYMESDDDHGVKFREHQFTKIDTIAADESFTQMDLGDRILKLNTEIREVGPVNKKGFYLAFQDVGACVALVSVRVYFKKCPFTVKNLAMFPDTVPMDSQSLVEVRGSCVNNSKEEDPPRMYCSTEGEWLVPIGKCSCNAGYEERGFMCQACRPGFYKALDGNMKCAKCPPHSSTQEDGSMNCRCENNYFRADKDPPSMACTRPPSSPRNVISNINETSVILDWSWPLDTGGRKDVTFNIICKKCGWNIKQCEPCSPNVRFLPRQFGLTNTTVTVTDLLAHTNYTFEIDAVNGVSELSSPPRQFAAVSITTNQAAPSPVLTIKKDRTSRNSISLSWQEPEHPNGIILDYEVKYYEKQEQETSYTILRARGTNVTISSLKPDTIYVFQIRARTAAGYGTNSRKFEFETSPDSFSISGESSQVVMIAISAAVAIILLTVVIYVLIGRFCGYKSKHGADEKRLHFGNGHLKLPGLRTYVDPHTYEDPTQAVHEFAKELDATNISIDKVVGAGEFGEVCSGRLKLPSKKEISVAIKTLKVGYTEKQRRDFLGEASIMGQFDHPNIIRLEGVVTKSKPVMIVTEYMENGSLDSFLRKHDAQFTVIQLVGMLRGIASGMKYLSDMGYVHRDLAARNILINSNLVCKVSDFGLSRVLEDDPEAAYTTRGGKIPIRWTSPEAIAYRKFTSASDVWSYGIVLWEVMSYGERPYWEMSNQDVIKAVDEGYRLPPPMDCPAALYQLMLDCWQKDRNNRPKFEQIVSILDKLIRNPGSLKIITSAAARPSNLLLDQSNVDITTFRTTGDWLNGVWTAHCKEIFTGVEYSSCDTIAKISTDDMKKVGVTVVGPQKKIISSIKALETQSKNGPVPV

[7] = biological target: T1, Ephrin type-A receptor 3 (Homo sapiens); conditions: at 1 µM
[8] = biological target: Ephrin type-A receptor 4 (Homo sapiens) (UniProt P54764); conditions: at 0.1 µM
Sequence of Ephrin type-A receptor 4 (Homo sapiens) (P54764 whole entry): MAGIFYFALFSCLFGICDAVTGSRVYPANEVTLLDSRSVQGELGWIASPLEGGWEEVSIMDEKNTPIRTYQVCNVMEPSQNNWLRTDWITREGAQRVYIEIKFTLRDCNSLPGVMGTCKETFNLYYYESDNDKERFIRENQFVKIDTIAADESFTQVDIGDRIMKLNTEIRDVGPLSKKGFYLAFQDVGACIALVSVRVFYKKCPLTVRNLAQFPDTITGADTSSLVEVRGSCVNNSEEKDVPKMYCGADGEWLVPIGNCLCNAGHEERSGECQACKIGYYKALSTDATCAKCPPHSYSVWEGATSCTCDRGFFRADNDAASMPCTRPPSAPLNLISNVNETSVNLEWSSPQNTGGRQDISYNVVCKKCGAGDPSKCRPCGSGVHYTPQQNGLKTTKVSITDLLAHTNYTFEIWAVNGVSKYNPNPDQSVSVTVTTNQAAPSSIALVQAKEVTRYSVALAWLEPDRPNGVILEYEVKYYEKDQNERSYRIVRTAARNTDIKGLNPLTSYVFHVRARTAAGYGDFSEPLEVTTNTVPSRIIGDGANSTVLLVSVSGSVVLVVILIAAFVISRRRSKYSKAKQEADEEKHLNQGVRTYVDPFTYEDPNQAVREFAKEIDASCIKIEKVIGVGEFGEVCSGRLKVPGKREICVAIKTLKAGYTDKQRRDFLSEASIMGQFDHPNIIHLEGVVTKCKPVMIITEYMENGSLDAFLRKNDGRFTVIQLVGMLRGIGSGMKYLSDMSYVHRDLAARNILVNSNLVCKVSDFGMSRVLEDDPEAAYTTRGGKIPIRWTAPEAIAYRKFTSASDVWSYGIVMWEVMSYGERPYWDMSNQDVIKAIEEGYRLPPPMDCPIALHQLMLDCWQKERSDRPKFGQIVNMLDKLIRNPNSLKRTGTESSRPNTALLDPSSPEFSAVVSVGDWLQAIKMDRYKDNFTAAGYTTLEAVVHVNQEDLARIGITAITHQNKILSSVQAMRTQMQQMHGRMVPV

[9] = biological target: Ephrin type-A receptor 4 (Homo sapiens) (UniProt P54764); conditions: at 1 µM
[10] = biological target: T2, Ephrin type-B receptor 2 (Homo sapiens) (UniProt P29323); conditions: at 0.1 µM
T2 sequence (whole entry): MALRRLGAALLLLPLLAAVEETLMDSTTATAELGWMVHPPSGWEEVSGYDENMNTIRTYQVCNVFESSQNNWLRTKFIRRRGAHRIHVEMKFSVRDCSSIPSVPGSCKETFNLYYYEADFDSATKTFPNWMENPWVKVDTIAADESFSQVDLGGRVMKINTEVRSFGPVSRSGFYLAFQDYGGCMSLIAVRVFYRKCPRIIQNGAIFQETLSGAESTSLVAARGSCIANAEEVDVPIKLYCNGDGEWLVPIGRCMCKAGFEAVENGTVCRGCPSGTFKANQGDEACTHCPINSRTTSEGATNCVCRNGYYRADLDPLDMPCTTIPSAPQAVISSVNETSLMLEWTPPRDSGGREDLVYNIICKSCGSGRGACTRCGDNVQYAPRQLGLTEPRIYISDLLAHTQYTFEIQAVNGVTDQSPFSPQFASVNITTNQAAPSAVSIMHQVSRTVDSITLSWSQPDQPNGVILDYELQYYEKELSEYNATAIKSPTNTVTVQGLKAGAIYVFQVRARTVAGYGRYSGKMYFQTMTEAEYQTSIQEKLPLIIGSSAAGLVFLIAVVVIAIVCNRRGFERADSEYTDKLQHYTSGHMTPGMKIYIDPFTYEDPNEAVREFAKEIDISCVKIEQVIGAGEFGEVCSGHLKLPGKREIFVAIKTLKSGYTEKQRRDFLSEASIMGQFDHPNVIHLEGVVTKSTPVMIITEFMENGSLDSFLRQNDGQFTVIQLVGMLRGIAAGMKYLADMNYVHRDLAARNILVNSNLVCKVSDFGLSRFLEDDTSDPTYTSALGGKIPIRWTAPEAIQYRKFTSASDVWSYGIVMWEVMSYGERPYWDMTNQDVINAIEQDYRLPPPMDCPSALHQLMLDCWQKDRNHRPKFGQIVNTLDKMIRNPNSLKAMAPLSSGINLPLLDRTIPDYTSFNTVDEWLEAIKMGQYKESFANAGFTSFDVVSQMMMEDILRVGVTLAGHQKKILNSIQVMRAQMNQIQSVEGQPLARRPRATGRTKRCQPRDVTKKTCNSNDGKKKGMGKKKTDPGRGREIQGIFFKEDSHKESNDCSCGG

[11] = biological target: T2, Ephrin type-B receptor 2 (Homo sapiens); conditions: at 1 µM
[12] = biological target: T3, Ephrin type-B receptor 3 (Homo sapiens) (UniProt P54753); conditions: at 0.1 µM
T3 sequence (whole entry): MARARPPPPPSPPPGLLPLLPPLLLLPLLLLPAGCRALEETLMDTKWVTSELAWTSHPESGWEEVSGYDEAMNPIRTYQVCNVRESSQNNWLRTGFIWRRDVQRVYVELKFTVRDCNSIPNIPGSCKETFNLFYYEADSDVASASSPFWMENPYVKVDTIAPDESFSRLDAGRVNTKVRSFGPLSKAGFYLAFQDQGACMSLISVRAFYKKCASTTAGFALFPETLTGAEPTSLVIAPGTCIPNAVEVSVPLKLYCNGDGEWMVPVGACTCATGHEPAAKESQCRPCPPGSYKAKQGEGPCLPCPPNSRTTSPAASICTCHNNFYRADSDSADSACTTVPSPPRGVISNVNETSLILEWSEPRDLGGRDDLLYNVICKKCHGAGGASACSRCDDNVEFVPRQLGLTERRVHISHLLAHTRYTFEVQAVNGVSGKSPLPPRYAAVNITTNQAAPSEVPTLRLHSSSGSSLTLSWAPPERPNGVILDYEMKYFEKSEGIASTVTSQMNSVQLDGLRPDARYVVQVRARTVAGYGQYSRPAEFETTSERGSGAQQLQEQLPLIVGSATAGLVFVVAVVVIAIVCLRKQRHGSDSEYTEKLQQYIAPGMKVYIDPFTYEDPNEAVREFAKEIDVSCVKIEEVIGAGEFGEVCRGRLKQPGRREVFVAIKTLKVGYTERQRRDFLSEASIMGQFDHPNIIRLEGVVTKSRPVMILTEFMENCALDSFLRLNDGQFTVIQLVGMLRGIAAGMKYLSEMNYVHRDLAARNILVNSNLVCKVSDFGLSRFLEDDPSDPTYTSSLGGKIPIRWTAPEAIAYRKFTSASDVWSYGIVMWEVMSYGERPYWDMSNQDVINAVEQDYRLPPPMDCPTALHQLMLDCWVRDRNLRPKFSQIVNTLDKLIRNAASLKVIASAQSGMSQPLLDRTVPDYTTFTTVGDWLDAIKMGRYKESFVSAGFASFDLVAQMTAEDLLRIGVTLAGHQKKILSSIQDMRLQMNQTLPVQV

[13] = biological target: T3, Ephrin type-B receptor 3 (Homo sapiens); conditions: at 1 µM
[14] = biological target: T4, Ephrin type-B receptor 4 (Homo sapiens) (UniProt P54760); conditions: at 0.1 µM
T4 sequence (whole entry): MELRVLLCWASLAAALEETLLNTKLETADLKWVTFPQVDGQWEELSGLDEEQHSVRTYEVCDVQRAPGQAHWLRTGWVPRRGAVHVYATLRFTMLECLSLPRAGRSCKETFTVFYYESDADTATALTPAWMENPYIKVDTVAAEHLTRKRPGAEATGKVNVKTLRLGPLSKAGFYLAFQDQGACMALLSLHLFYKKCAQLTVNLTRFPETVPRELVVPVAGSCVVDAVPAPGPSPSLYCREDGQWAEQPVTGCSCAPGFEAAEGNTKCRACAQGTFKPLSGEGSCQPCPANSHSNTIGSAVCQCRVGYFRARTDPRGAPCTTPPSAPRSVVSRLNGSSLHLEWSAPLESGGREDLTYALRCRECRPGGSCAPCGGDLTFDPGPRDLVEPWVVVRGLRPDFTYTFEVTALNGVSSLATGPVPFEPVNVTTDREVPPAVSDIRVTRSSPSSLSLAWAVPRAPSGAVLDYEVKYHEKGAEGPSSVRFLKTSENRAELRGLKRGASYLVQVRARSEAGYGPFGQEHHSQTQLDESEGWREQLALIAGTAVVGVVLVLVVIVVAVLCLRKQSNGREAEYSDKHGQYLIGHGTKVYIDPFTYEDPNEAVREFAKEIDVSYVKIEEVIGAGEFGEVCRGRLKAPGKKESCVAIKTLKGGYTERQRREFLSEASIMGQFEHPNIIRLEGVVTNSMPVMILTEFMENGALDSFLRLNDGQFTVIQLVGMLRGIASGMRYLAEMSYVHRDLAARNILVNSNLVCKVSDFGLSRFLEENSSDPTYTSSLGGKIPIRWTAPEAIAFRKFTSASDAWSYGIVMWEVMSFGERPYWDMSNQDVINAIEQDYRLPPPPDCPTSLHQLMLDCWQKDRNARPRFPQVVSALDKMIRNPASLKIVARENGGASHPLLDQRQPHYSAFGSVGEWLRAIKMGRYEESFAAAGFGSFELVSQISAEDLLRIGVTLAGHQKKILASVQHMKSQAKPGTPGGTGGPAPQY

[15] = biological target: T4, Ephrin type-B receptor 4 (Homo sapiens); conditions: at 1 µM
[16] = biological target: Receptor tyrosine-protein kinase erbB-2 (Homo sapiens) (UniProt P04626); conditions: at 0.1 µM
[17] = biological target: Receptor tyrosine-protein kinase erbB-2 (Homo sapiens) (UniProt P04626); conditions: at 1 µM
[18] = biological target: Receptor tyrosine-protein kinase erbB-4 (Homo sapiens) (UniProt Q15303); conditions: at 0.1 µM
Sequence of Receptor tyrosine-protein kinase erbB-4 (Homo sapiens) (Q15303 whole entry): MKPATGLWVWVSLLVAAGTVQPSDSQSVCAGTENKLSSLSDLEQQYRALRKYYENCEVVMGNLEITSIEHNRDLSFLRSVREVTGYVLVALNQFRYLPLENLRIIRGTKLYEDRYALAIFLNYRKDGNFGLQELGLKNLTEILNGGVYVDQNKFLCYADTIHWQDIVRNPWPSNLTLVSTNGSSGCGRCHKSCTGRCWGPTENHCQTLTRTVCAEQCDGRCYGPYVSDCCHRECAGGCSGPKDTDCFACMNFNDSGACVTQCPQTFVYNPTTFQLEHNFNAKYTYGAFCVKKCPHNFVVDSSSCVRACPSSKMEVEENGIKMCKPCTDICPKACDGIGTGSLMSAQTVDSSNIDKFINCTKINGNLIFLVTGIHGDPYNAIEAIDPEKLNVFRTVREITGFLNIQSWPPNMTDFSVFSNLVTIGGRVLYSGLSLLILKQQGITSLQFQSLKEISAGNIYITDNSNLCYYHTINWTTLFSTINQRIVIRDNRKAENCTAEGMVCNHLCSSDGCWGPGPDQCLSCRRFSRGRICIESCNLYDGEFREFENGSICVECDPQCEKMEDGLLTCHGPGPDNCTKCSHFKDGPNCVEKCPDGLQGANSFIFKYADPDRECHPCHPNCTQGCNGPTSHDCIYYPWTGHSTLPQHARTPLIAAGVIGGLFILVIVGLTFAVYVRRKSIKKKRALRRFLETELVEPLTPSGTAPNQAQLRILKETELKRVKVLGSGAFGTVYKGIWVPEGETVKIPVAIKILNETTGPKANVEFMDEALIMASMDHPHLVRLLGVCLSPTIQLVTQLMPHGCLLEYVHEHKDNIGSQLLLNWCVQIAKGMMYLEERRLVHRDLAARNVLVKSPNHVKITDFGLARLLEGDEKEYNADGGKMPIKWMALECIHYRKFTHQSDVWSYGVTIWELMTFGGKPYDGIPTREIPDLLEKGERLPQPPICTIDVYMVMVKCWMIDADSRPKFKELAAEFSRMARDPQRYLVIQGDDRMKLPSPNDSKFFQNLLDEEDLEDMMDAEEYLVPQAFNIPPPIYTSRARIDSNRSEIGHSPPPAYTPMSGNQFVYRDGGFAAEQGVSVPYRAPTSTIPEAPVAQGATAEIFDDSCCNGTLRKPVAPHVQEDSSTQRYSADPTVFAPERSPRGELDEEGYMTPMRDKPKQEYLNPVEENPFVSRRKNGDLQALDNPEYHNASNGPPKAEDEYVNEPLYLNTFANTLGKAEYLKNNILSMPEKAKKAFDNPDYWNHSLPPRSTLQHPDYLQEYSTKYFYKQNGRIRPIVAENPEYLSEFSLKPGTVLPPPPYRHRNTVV

[19] = biological target: Receptor tyrosine-protein kinase erbB-4 (Homo sapiens) (UniProt Q15303); conditions: at 1 µM
[20] = biological target: Tyrosine-protein kinase Fer (Homo sapiens) (UniProt P16591); conditions: at 0.1 µM;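 further: reported figures are averaged percent inhibition of FER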

Sequence of Epidermal growth factor receptor (Homo sapiens), P00533 [L858R,T790M] (P00533 whole entry T790M/L858R, looked up): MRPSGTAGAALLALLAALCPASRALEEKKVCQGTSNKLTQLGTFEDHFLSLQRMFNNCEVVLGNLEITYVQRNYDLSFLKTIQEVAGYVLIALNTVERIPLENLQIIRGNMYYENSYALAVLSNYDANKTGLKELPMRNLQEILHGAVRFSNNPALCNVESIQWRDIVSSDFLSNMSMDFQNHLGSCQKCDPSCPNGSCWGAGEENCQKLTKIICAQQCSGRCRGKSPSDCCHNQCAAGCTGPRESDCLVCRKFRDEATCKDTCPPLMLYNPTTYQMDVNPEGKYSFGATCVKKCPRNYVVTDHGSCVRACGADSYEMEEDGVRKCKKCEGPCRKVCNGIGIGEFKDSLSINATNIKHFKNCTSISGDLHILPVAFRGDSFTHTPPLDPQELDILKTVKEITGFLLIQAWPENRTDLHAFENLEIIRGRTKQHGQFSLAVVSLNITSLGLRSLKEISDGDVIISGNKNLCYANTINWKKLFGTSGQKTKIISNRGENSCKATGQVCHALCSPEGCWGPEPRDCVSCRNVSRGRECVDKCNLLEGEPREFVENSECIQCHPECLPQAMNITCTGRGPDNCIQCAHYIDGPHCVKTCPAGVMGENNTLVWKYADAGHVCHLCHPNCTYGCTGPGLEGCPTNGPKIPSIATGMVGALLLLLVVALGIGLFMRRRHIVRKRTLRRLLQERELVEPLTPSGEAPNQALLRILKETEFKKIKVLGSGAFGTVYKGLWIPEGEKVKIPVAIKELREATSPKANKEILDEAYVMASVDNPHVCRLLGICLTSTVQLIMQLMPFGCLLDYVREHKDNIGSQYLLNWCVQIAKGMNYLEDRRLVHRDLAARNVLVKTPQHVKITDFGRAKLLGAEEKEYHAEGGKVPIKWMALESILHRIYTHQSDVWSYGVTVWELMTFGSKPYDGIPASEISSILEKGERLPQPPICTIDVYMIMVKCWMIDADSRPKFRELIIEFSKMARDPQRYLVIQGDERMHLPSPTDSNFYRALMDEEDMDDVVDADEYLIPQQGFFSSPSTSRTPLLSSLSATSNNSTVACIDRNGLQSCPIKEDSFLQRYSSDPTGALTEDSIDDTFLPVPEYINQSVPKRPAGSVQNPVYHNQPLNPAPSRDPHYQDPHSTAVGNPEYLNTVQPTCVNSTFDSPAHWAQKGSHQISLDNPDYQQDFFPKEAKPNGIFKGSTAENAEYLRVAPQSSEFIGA
Sequence of Epidermal growth factor receptor (Homo sapiens), P00533 [T790M] (P00533 whole entry T790M): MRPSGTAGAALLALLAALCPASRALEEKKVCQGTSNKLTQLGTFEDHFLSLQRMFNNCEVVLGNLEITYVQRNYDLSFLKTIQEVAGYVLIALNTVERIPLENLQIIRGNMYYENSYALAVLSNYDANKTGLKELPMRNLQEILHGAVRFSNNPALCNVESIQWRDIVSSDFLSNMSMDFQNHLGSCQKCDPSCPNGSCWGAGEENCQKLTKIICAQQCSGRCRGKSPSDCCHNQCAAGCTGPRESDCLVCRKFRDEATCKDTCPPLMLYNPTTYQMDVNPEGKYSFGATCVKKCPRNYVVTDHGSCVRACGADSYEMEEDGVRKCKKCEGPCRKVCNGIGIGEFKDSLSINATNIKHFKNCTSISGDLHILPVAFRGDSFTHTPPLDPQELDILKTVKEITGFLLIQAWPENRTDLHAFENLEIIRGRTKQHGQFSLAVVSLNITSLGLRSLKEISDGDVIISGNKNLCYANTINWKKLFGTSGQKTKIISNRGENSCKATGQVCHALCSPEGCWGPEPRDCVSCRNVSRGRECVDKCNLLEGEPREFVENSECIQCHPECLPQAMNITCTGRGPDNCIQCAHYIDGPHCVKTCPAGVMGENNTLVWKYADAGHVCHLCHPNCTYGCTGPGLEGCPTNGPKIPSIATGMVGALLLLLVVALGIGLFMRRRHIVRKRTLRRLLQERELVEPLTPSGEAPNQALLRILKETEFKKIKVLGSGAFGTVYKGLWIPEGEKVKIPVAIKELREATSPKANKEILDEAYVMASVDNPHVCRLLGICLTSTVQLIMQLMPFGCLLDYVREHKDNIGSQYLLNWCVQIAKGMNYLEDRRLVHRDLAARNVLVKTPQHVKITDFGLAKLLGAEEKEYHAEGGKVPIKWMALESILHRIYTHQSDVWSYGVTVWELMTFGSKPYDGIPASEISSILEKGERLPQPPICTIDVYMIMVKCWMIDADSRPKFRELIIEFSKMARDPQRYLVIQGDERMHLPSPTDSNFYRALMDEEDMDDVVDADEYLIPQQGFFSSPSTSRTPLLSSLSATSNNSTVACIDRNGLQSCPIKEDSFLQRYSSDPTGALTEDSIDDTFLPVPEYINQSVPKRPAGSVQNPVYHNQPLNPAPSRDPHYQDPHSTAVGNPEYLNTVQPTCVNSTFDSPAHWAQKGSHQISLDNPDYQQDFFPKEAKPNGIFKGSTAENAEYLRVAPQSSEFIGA

| Compound | inhibition [1] [%] | inhibition [2] [%] | inhibition [3] [%] | inhibition [4] [%] | inhibition [5] [%] | inhibition [6] [%] | inhibition [7] [%] | inhibition [8] [%] | inhibition [9] [%] | inhibition [10] [%] | inhibition [11] [%] | inhibition [12] [%] | inhibition [13] [%] | inhibition [14] [%] | inhibition [15] [%] | inhibition [16] [%] | inhibition [17] [%] | inhibition [18] [%] | inhibition [19] [%] | inhibition [20] [%] |
| --- | --- | --- | --- | --- | --- | --- | --- | --- | --- | --- | --- | --- | --- | --- | --- | --- | --- | --- | --- | --- |
| Cc1ccc(C(=O)NC2CCCCC2)cc1-c1ccc(C(=O)NCC2CC2)cc1 | -2.05 | -0.59 | -0.67 | 2.02 | 1.67 | 5.5 | 5.14 | 8.35 | 3.57 | 6.79 | 7.74 | 5.37 | 1.76 | 1.61 | 0.58 | -0.05 | -2.24 | 13.3 | 17.9 | 5.55 |
| CS(=O)(=O)CCNCc1ccc(-c2ccc3ncnc(Nc4ccc(OCc5cccc(F)c5)c(C(F)(F)F)c4)c3c2)o1 | 3.43 | -0.63 | -1.62 | 0.17 | 1.21 | 3.24 | 1.95 | 8.08 | 6.97 | 4.21 | 4.49 | 6.25 | 3.96 | 2.87 | 0.47 | 3.41 | 7.46 | 8.49 | 16.9 | 4.27 |
| Cc1ccc(NC(=O)c2ccnc(N3CCCC3)c2)cc1-c1ccc(C(=O)NCC2CC2)cc1 | 0.9 | -0.13 | 2.67 | -2.27 | -2.02 | -0.85 | -0.25 | 7.04 | 5.58 | 4.55 | 6.65 | 1.72 | -1.41 | -3.04 | -2.95 | 2.34 | -3.44 | 6.37 | 5.79 | 0.77 |
| COc1ccc(-c2coc3ncnc(N)c23)cc1 | -0.41 | 3.68 | 1.07 | 1.21 | 1.62 | 2.58 | 3.4 | 7.51 | 3.15 | 4.53 | 7.88 | 6.18 | 5.65 | 2.3 | 3.43 | 0.31 | -4.24 | 9.06 | 15.5 | 6.86 |
| Nc1nc(-c2ccc3c(c2)C(=Cc2cc(Br)c(O)c(Br)c2)C(=O)N3)cs1 | -1.57 | -0.73 | 3.93 | -4.92 | -4.26 | -6.05 | -2.41 | -6.57 | -2.56 | -3.26 | -1.17 | -1.61 | -4.71 | -0.3 | -2.45 | -4.27 | 2.84 | -6.34 | -0.4 | 5.18 |
| COc1ccc(-c2ccncc2)cc1C(N)=O | 2.61 | 3.26 | 3.22 | 0.83 | 0.98 | 2.75 | 4.65 | 6.67 | 8.05 | 5.39 | 8.22 | 3.97 | 3.63 | 1 | 2.03 | 1.06 | 2.95 | 6.21 | 12.3 | 4.03 |
